Laboratory results reported in PubChem BioAssay (Tox21).
Unmarked numbers belong to inactive results. Records with an inconclusive call do not appear. Entries that show only a call come without a potency. Activity calls are given as the source filed them. Unless noted, calls come from the whole dose curve; as a rule, active = well fitted curve in the direction sought with a large enough effect in the repeat runs; inconclusive = weak or mixed curves; inactive = no such curve, though single readings can be large; an effect the other way counts as inactive or inconclusive.

How the values were obtained:
[1] = biological target: Thyrotropin receptor (Homo sapiens) (UniProt P16473); assay: qHTS assay to identify small molecule agonists of the thyroid stimulating hormone receptor (TSHR) signaling pathway (AID 1224843; calls by dose curve; note: nearly all actives have a fitted effect of over 45% in size)
Chain of Thyrotropin receptor (Homo sapiens) (P16473 whole entry, looked up): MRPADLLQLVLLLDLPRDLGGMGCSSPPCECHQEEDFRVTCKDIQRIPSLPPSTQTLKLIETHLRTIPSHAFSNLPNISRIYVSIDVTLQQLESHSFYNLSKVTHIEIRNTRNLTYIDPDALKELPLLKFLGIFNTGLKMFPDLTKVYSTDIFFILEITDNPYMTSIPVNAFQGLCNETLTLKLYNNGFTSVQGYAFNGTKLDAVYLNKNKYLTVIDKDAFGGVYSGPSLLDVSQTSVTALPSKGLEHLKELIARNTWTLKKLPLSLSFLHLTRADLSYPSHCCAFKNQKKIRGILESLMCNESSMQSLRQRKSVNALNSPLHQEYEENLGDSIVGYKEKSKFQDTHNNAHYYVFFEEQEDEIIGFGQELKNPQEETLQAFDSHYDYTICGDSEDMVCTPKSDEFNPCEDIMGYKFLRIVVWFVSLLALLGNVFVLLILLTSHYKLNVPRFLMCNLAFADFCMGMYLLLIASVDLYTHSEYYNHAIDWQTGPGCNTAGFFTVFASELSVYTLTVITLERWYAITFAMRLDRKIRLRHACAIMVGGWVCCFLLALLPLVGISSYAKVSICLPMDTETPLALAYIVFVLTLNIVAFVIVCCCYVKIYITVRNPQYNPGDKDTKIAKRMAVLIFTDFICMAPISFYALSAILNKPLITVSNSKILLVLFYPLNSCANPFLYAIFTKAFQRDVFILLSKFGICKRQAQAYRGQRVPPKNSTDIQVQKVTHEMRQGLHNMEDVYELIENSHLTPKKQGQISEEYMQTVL
How it was run: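 HEK293/TSHR, 800 cells/well; cpd 30 min RT; add cAMP-d2 + anti-cAMP-cryptate, 1 h RT; fluorescence read on plate reader. 15-pt titration, n=3.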

[2] = qHTS assay to identify small molecule agonists of the hypoxia (HIF-1) signaling pathway - cell viability counter screen (AID 1224844; calls by dose curve; note: nearly all actives have a fitted effect of over 50% in size)
How it was run: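 In this counter screen, HRE-bla ME-180 cell viability after 17 hrs of compound exposure at 37C was read by CellTiter-Glo luminescence, multiplexed with the beta-lactamase reporter measurement.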

[3] = qHTS assay to identify small molecule agonists of H2AX (AID 1224845; active = well fitted activation curve with a large enough effect in the signal ratio in the repeat runs, not every such curve was filed as active; the % refers to the signal ratio)
How it was run: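 Wild-type CHO-K1 cells, plated overnight, exposed 3hr at 37C to 15 concentrations (0.76% DMSO final). Lysed, then HTRF anti-pH2AX (S139) cryptate and anti-H2AX-d2 antibodies, 24 hr room temperature; 665/620 nm emission read.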

[4] = qHTS assay to identify small molecule agonists of the hypoxia (HIF-1) signaling pathway (AID 1224846; active = well fitted activation curve with a large enough effect in the signal ratio in the repeat runs, not every such curve was filed as active; the % refers to the signal ratio)
How it was run: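 ME-180 HRE-bla reporter cells; compounds in DMSO, 17 h at 37C; read-out beta-lactamase via CCF4-AM FRET.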

[5] = qHTS assay to identify small molecule antagonists of the estrogen related receptor (ERR) signaling pathway from Tox21 library (AID 1224848); note: nearly all actives have a fitted effect of over 50% in size
How it was run: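 Compounds dissolved in DMSO are pin-transferred onto ERR reporter cells (2,000 per well) that have settled for 6 h at 37 C. Plates then incubate 18 h at 37 C before ONE-Glo luciferase reagent and a luminescence read 30 min later.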

[6] = qHTS assay to identify small molecule agonists of the estrogen related receptor (ERR) signaling pathway from Tox21 library (AID 1224849; calls by dose curve; note: nearly all actives have a fitted effect of over 15% in size); settings: ERR reporter cell line, ONE-Glo luciferase, 18 h; at 92.4 µM (top of the series) unless noted
How it was run: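 Luciferase activity in ERR pathway reporter cells served as the agonist readout; exposure lasted 18 h at 37 C, with ONE-Glo detection after 30 min at room temperature.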

[7] = qHTS RealTime-Glo MT Cell Viability Assay in HepG2 cells - 24 hour (AID 1224867); note: nearly all actives have a fitted effect of over 50% in size
How it was run: (§1)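 Cells + NanoLuc/prosubstrate dispensed (600 cells/well) → 5 h at 37 C/5% CO2 → compounds in DMSO transferred → 40 h incubation at 37 C, luminescence read at 0, 8, 16, 24, 32, 40 h.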

[8] = qHTS RealTime-Glo MT Cell Viability Assay in HEK293 cells - 32 hour (AID 1224868); note: top concentration of the series differs between compounds; nearly all actives have a fitted effect of over 50% in size
How it was run: (§2)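 Tox21 10K qHTS, HEK293, 600 cells/well, RealTime-Glo reagent co-dispensed with cells; 5 h preincubation, compound by pintool, 37 C, luminescence at 0–40 h.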

[9] = A CellTox Green Cytotoxicity Assay to monitor cytotoxicity in HEK293 cells - 0 hour (AID 1224869); note: nearly all actives have a fitted effect of over 50% in size
How it was run: (§3)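 Real-time, in one plate: 600 HEK293 cells/well with dead-cell DNA dye, pinned compound after 5 h, 37 C incubation over 40 h; viable cells give no appreciable fluorescence.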

[10] = qHTS RealTime-Glo MT Cell Viability Assay in HepG2 cells - 40 hour (AID 1224870); note: nearly all actives have a fitted effect of over 50% in size
How it was run: (§4)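 HepG2 cells (600/well) mixed with RealTime-Glo MT reagent, settled 5 h at 37 C/5% CO2 before compound addition. Nonlytic NanoLuc luminescence from viable-cell prosubstrate reduction read repeatedly during 40 h treatment at 37 C.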

[11] = A CellTox Green Cytotoxicity Assay to monitor cytotoxicity in HEK293 cells - 40 hour (AID 1224871); note: nearly all actives have a fitted effect of over 45% in size; note: potency is the fitted concentration of half-maximal effect
How it was run: as §3

[12] = qHTS RealTime-Glo MT Cell Viability Assay in HEK293 cells - 16 hour (AID 1224872)
How it was run: as §2

[13] = qHTS RealTime-Glo MT Cell Viability Assay in HepG2 cells - 8 hour (AID 1224873); note: nearly all actives have a fitted effect of over 55% in size
How it was run: as §4

[14] = qHTS RealTime-Glo MT Cell Viability Assay in HEK293 cells - 40 hour (AID 1224874); settings: RealTime-Glo luminescence; max response: active compounds read low; note: nearly all actives have a fitted effect of over 50% in size
How it was run: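 Kinetic, non-lysing viability readout. Seed HEK293 (600/well) with reagent, incubate 5 h at 37 C/5% CO2, pin 23 nL compound in DMSO, incubate at 37 C, read luminescence at 0, 8, 16, 24, 32, 40 h.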

[15] = A CellTox Green Cytotoxicity Assay to monitor cytotoxicity in HEK293 cells - 24 hour (AID 1224875); note: nearly all actives have a fitted effect of over 45% in size
How it was run: as §3

[16] = A CellTox Green Cytotoxicity Assay to monitor cytotoxicity in HepG2 cells - 16 hour (AID 1224876); note: nearly all actives have a fitted effect of over 45% in size
How it was run: (§5)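 Cytotoxicity was tracked as dead-cell DNA fluorescence in HepG2 cells treated with test compounds at 37 C; each time-point value comes from one kinetic series spanning 0, 8, 16, 24, 32 and 40 h.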

[17] = A CellTox Green Cytotoxicity Assay to monitor cytotoxicity in HepG2 cells - 24 hour (AID 1224878); note: nearly all actives have a fitted effect of over 45% in size
How it was run: as §5

[18] = A CellTox Green Cytotoxicity Assay to monitor cytotoxicity in HepG2 cells - 40 hour (AID 1224879); note: nearly all actives have a fitted effect of over 40% in size
How it was run: as §5

[19] = qHTS RealTime-Glo MT Cell Viability Assay in HepG2 cells - 32 hour (AID 1224877); note: nearly all actives have a fitted effect of over 55% in size
How it was run: as §1

[20] = qHTS assay to identify small molecule agonists of H2AX - cell viability counter screen (AID 1224847; calls by dose curve; note: top concentration of the series differs between compounds; nearly all actives have a fitted effect of over 30% in size)
How it was run: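 Compounds tested at 15 concentrations were incubated 3 hr at 37C with wild-type CHO-K1 cells; cellular ATP-based luminescence (CellTiter-Glo) indicated viability.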

Compound | Potency [1] | Potency [2] | Potency [3] | outcome [4] | Potency [5] | activity change, positive = activation [6] | Potency [7] | Potency [8] | Potency [9] | Potency [10] | Potency [11] | Potency [12] | Potency [13] | max response [14] [%] | Potency [15] | Potency [16] | Potency [17] | Potency [18] | Potency [19] | Potency [20]
CC(=O)[C@H]1CC[C@H]2[C@@H]3CC[C@H]4C[C@](C)(O)CC[C@]4(C)[C@H]3CC[C@]12C | inactive | inactive | inactive | inactive | inactive | 9.6% [at 42.5 µM] | inactive | inactive | inactive | inactive | inactive | inactive | inactive | -9.18 | inactive | inactive | inactive | inactive | – | –
CCOc1nc(F)cc2nc(S(=O)(=O)Nc3c(Cl)cccc3Cl)nn12 | inactive | inactive | inactive | inactive | – | – | inactive | inactive | inactive | inactive | inactive | inactive | inactive | 30.5 | inactive | inactive | inactive | inactive | inactive | –
C=CCN1CC[C@]23c4c5ccc(O)c4O[C@H]2C(=O)CC[C@@]3(O)[C@H]1C5 | inactive | inactive | inactive | – | inactive | -6.24% [at 42.5 µM] | inactive | inactive | inactive | inactive | inactive | inactive | inactive | -0.323 | inactive | inactive | inactive | inactive | inactive | inactive
C=CCOC(C)=O | inactive | inactive | inactive | inactive | – | – | inactive | inactive | inactive | inactive | inactive | inactive | inactive | -6.55 | inactive | inactive | inactive | inactive | – | –
C=CCCl | inactive | inactive | inactive | inactive | – | – | inactive | inactive | inactive | – | inactive | inactive | inactive | -3.44 | inactive | inactive | inactive | inactive | inactive | inactive
BrCCCCBr | inactive | inactive | inactive | inactive | – | – | inactive | inactive | inactive | – | inactive | inactive | inactive | 17.9 | inactive | inactive | inactive | inactive | inactive | inactive
CCCCCCCCCCOC(=O)c1ccccc1C(=O)OCCCCCCCCCC | inactive | inactive | inactive | inactive | inactive | 1.79% | inactive | inactive | inactive | inactive | inactive | inactive | inactive | 0.334 | inactive | inactive | inactive | inactive | inactive | –
O=C(O)c1ccccc1C(=O)Nc1cccc2ccccc12 | inactive | inactive | inactive | inactive | – | – | inactive | inactive | inactive | – | inactive | inactive | inactive | 18.5 | inactive | inactive | inactive | inactive | – | inactive
CC(C)N(CCC(C(N)=O)(c1ccccc1)c1ccccn1)C(C)C (configuration not stated) | inactive | inactive | inactive | – | inactive | 2.39% [at 42.5 µM] | inactive | inactive | inactive | inactive | inactive | inactive | inactive | 2.75 | inactive | inactive | inactive | – | inactive | inactive
NCCCNCCCN | inactive | inactive | inactive | inactive | – | – | inactive | inactive | inactive | inactive | 62.6 µM (active) | inactive | inactive | -7.03 | – | inactive | inactive | inactive | – | inactive
Sc1ccccc1Cl | inactive | inactive | inactive | – | inactive | 1.99% [at 42.5 µM] | inactive | inactive | inactive | inactive | inactive | inactive | inactive | -1.55 | inactive | – | – | – | inactive | inactive
O=C(CBr)Nc1ccc(Cl)cc1C(=O)c1ccccc1F | inactive | inactive | inactive | – | inactive | -13.3% [at 42.5 µM] | inactive | inactive | inactive | – | inactive | inactive | inactive | -13.4 | inactive | inactive | inactive | inactive | inactive | inactive
CCBr | inactive | – | inactive | inactive | inactive | 6.77% | inactive | inactive | inactive | inactive | inactive | inactive | inactive | 6.85 | inactive | inactive | inactive | inactive | inactive | inactive
O=C(O)CC(Cl)C(=O)O (configuration not stated) | inactive | – | inactive | inactive | inactive | 7% | inactive | inactive | inactive | inactive | inactive | inactive | inactive | 0.924 | inactive | – | – | – | inactive | inactive
